LASV entry inh: Lassa virus entry inhibition; 18,000 tested, 4.1% active; Lassa virus pseudotyped entry inhibition, cell-based qHTS; Potency, µM (doses to about 49.2 µM), for inactives: at the highest dose activity change, negative = inhibition, most hits filed as inhibitors
MARV entry inh: inhibitors of Marburg virus binding or entry into cells | 18,000 tested, 6.5% active | Marburg virus pseudotype entry/binding inhibition, cell-based | AID 720532 | Potency, µM (highest dose often 49.2 µM), inactives show at the top dose activity change, negative = inhibition, actives largely listed as inhibitors
An asterisk follows results filed as active; ? = inconclusive; . = no result shown; ! = not confirmed by another sample; [ ] = another dose, or the depositor's remark. Hits are enriched below; roughly 8% of the tested compounds scored in any of these assays. Calls come from the whole dose curve; tested in HEK293 cells. % is set by controls: 0 for no effect and ±100 for the full control effect; potency is the fitted concentration of half-maximal effect.

SMILES | LASV entry inh | MARV entry inh
COC(=O)C1=C(C(=O)OC)[C@@H]2N(C)c3ccccc3[C@@]23CCC(=O)N(CCCOC(C)C)C3=N1 | -20.1%[8.59 µM] | -9.7%[8.59 µM]
Nc1ccccc1C(=O)C=Cc1ccccc1 | 13.3%[8.59 µM] | 11.0%[8.59 µM]
CCCCN1CCC[C@@H]1CNC(=O)c1cc(C#N)c2ccccc2c1OC | ? | 14.1µM*
C[C@@H]1CCCN1[C@@H]1C[S+](=O)([O-])N[C@@H]1COCc1ccccc1 | 7.7% | 13.7%
C=CCN=C1NC(c2cccc(C(F)(F)F)c2)C(C(=O)OC)=C(C)N1CC (stereo not given) | -27.1%[8.59 µM] | 12.5%[8.59 µM]
CC[C@H]1OC(c2ccccc2)[C@H](C)[C@H]2O[C@@H]2[C@@H]1C(=O)OC (stereo not given in full) | -12.1%[8.59 µM] | -5.4%[8.59 µM]
CC1=CC[C@@H](C)O[C@@]2(C1)C(=O)Nc1ccccc12 | 21.9%[8.59 µM] | -8.7%[8.59 µM]
CC[C@@H](c1ccccc1)n1c(=O)n2n(c1=O)[C@H]1[C@H](O)[C@@H]3O[C@H]3C(=NOCc3ccccc3)[C@H]1CC2 | 6.4%[8.59 µM] | ?
COC(=O)c1ccc(CN2C(=O)[C@@]3(CC(C)=CC[C@@H](COc4ccccc4)O3)c3ccccc32)cc1 | -19.6%[8.59 µM] | 9.2%[8.59 µM]
CCCCCCCCCCCCSCCOCCO | -13.2% | 17.7%
CCN1C(=NCc2ccccc2)N[C@@H](CCc2ccccc2)[C@H](C(=O)OC)[C@H]1C | -6.8%[8.59 µM] | -18.2%[8.59 µM]
COc1ccc(C=CNC(=O)Cc2ccc(OC)c(OC)c2)cc1 | -5.7%[8.59 µM] | 24.4%[8.59 µM]
COc1cc(NS(C)(=O)=O)ccc1Cc1c2ccccc2nc2ccccc12 | ? | 2µM*
O=C(NCC1CCC2(CCN(Cc3ccccc3O)CC2)O1)C1CCCO1 (stereo not given) | -1.9% | -23.3%
O=C1C(=O)c2ncccc2-c2cccnc21 | 2.51µM* | ?
Cc1ccc(F)cc1S(=O)(=O)NCc1nc(N2CCCC2)c2cccc(C)c2n1 | -9.8% | 12.6µM*
c1ccc2c(N3CCNCC3)nc(-c3ccc4c(c3)OCO4)nc2c1 | -8.7% | 10µM*
CC(C)C[C@H]1C(=O)N2CCC[C@H]2[C@]2(O)O[C@](NC(=O)[C@@H]3C[C@@H]4c5cccc6[nH]cc(c56)C[C@H]4N(C)C3)(C(C)C)C(=O)N12 | -15.4% | ?
OCCN1CCN(CCCN2c3ccccc3Sc3ccc(Cl)cc32)CC1 | ? | 2.24µM*
O=[N+]([O-])c1ccc(O)c([N+](=O)[O-])c1 | 0.4% | 21.1%
COC1=CC23CCCN2CCc2cc4c(cc2C3C1O)OCO4 (stereo not given) | -4.7% | 3.5%
Oc1cc(Cl)ccc1Oc1ccc(Cl)cc1Cl | 25.1µM*! | 35.5µM*!
C[C@@]12CC3CC(N)(C1)C[C@@](C)(C3)C2 | 0.8%[17.8 µM] | ?
Cc1ccc(OCC(O)C(C)NC(C)C)c2c1CCC2 (stereo not given) | ? | 12.6µM*
O=S(=O)(O)c1ccc2c(c1)-c1nc-2nc2[nH]c(nc3nc(nc4[nH]c(n1)c1ccc(S(=O)(=O)O)cc41)-c1ccc(S(=O)(=O)O)cc1-3)c1ccc(S(=O)(=O)O)cc21 | ? | 1.26µM*
SMILES | LASV entry inh | MARV entry inh
COc1cc(NC(C)CCCN)c2ncccc2c1 (stereo not given) | 7.2% | ?
O=C(Nc1ccc(O)c2c(=O)cc(-c3ccccc3Cl)oc12)c1ccc(Cl)cc1Cl | -8.2% | -7.0%
CCC1OC(=O)C[C@@H](O)[C@H](C)[C@@H](O[C@@H]2O[C@H](C)C[C@H](N(C)C)[C@H]2O)[C@@H](CC=O)C[C@@H](C)C(=O)/C=C/[C@]2(C)OC2C1C (stereo not given in full) | 25.1µM* | 8.91µM*
CCOC(=O)CN1C(=O)[C@@]2(CC(C)=CC[C@@H](COc3ccccc3)O2)c2c(Br)cccc21 | -27.7%[8.59 µM] | -34.9%[8.59 µM]
Cc1nc(-c2ccc(OCC(C)C)c(C#N)c2)sc1C(=O)O | 7.94µM* | ?
C=CCCN1C=C(C(=O)OCC)C(c2ccccc2)NC1=O (stereo not given) | 34.4%[8.59 µM] | ?
CCN(CC)C(=O)c1cc(S(=O)(=O)Cc2ccccc2)c(N2CCC(c3ccccc3)CC2)cc1N(CC)CCN(C)C | 14.1µM* | 5.01µM*
Cc1cc2c(c(=O)o1)[C@H]1O[C@](c3ccsc3)(Cc3ccccc31)O2 | 1.4%[8.59 µM] | 10.4%[8.59 µM]
COc1cc([C@@H]2c3cc4c(cc3[C@@H](O[C@@H]3O[C@H]5CO[C@@H](C)O[C@@H]5[C@@H](O)[C@H]3O)[C@@H]3COC(=O)[C@@H]23)OCO4)cc(OC)c1O | 2.82µM* | ?
C[C@H]1CN(Cc2ccccc2)C(=O)[C@H]1CC(=O)Nc1ccccc1 | 29.6% | 6.3%
CC1=C[C@@H]2c3cccc4[nH]cc(c34)C[C@H]2N(C)C1 | -14.4% | 6.9%
CC(CCN1CCc2nc(-c3ccccc3)c(-c3ccccc3)cc2C1)=NOC[C@@H](O)COCc1ccco1 | 6.5%[8.59 µM] | 23.7%[8.59 µM]
FC(F)(F)c1cccc(N2CCNCC2)c1 | 28.2µM* | 28.2µM*
C=CCOCCC=C1c2ccccc2[C@@H](OC)[C@@H]1C | -2.0%[8.59 µM] | -8.2%[8.59 µM]
CCC[C@H]1CN(c2ccccc2)C(=O)[C@H]1CC(=O)NC | 25.7% | 46.9%
O=c1c(-c2ccccc2)c1-c1ccccc1 | 7.08µM* | 14.1µM*
COC(=O)[C@H](CC(C)C)NC(=O)c1ccc(NC[C@@H](N)CS)cc1-c1cccc2ccccc12 | 11.2µM* | 11.2µM*
CCC(C)[C@H]1O[C@]2(C=C[C@@H]1C)C[C@@H]1C[C@@H](C/C=C(\C)[C@@H](O[C@H]3C[C@H](OC)[C@@H](O[C@H]4C[C@H](OC)[C@H](NC(C)=O)[C@H](C)O4)[C@H](C)O3)[C@@H](C)/C=C/C=C3\CO[C@@H]4[C@H](O)C(C)=C[C@@H](C(=O)O1)[C@]34O)O2 (stereo not given in full) | 12.6µM* | 8.91µM*
C=C=CCCN1C(=O)NC(c2ccccc2)C(C(=O)OC)=C1C (stereo not given) | 4.6%[8.59 µM] | -18.5%[8.59 µM]
CCS(=O)(=O)NCc1c(C)ncc2c1CCN(C(=O)c1csc(-c3cccs3)n1)C2 | -22.8% | 3.9%
Cn1cc(C=C2C(=O)Nc3cccnc32)c2ccccc21 | -23.1% | 9.8%
C=CCc1ccccc1OCC(O)CNC(C)C (stereo not given) | 1.1% | 11.2µM*
CC[C@H]1OC(=O)[C@H](C)[C@@H](O[C@H]2C[C@@](C)(OC)[C@@H](O)[C@H](C)O2)[C@H](C)[C@@H](O[C@@H]2O[C@H](C)C[C@H](N(C)C)[C@H]2O)[C@](C)(O)C[C@@H](C)CN(C)[C@H](C)[C@@H](O)[C@]1(C)O | ? | 2.82µM*
COC(=O)C1=C(C)N(Cc2ccccc2)C(=NCCc2cccs2)NC1c1cccc(C(F)(F)F)c1 (stereo not given) | -11.4%[8.59 µM] | ?
COc1cc2c(cc1OC)[C@@H]1O[C@](CCCCN3C(=O)c4ccccc4C3=O)(C2)OC2=C1C(=O)OC1(CCCCC1)C2 | -13.0%[8.59 µM] | 28.0%[8.59 µM]
SMILES | LASV entry inh | MARV entry inh
CC=CC(=O)C[C@H]1CC[C@@H](C)[C@@H](CCO)O1 | 0.0%[8.59 µM] | 32.9%[8.59 µM]
CCCCC/C=C\C/C=C\C/C=C\CCCCCCC(=O)NC(C)C(=O)O (stereo not given) | 2.5% | -3.6%
CCc1ccc(OCc2ccccc2C(=O)Nc2ccc3nc(C)cc(N)c3c2)cc1 | 7.08µM* | 3.98µM*
CC(C)CON=C1C[C@@H](O)[C@@H](O)[C@@H]2[C@H]3C(=O)N(Cc4ccc5c(c4)OCO5)C(=O)[C@@H]3CC[C@@H]12 | 8.0%[8.59 µM] | -29.9%[8.59 µM]
COc1ccc2c(c1OC)CN1CCc3cc4c(cc3C1C2)OCO4 (stereo not given) | 5.7%[17.8 µM] | 1.7%[17.8 µM]
C=CC[C@@H]1C=C[C@@H](Oc2ccc(OC)cc2)[C@H](COC(=O)c2ccc(Br)cc2)O1 | -30.8%[8.59 µM] | -4.5%[8.59 µM]
CCCCc1ccc2nc(NC(=O)OC)[nH]c2c1 | -3.4%[17.8 µM] | -16.3%[17.8 µM]

Source: PubChem BioAssay (National Center for Advancing Translational Sciences (NCATS))
